Here are results for five molecules from PubChem BioAssay.

A short description of assay [1]: rapamycin-like changes in RPL19A-GFP expression – cell-based, S. cerevisiae, multiplex flow cytometry, primary screen (AID 1862).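 Also: lower values mimic rapamycin by blocking the RPL19A rise seen in DMSO cells.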 The conditions noted are these: S. cerevisiae RPL19A-GFP strain, flow cytometry fluorescence, 3 h; at 10 µM; stronger effect = lower value.
A short description of assay [2]: TOR pathway GLN3 branch reporter MEP2-GFP changes – S. cerevisiae, multiplex flow cytometry, primary screen (AID 1867;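 active = GFP response, as percent of the DMSO control, above the screen-wide mean plus 3 SD, about 139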;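 also: median GFP channel fluorescence of barcode-gated MEP2-GFP cells measured by flow cytometry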). The following applies: S. cerevisiae MEP2-GFP strain, 3 h, at 10 µM, stronger effect = higher value, 100% means same as DMSO wells. Background: Flow cytometry measures light scatter and fluorescence of single cells or particles in a stream.
Assay [3] in a line: TOR pathway RTG branch CIT2 reporter changes – S. cerevisiae, GFP fusion, multiplex flow cytometry, primary screen (AID 1870;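 active = percent response above a set limit, the screen-wide mean plus 3 SD, cut at about 130% in these data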;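 also: barcoded CIT2-GFP strain pooled with four other GFP strains with rapamycin as positive control; median GFP fluorescence per well over plate mean of DMSO wells so 100% = DMSO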). The following applies: S. cerevisiae CIT2-GFP expression, 3 h, at 10 µM, stronger effect = higher value.
The nature of assay [4]: TOR pathway LAP4-GFP level changes – S. cerevisiae, multiplex flow cytometry, primary screen (AID 1873;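 active = GFP signal, as percent of the solvent control, above the screen mean plus 3 SD, about 149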). The following applies: S. cerevisiae LAP4-GFP expression, 3 h, at 10 µM, stronger effect = higher value.
A short description of assay [5]: yeast AGP1-GFP level changes, GLN3 branch – cell-based, multiplex flow cytometry, S. cerevisiae, primary screen (AID 1887;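 active = GFP signal above the screen-wide mean plus 3 SD, that is over about 124.5% of the solvent control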;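 also: AGP1-GFP fusion strain of S. cerevisiae within a five-strain barcoded multiplex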). The conditions noted are these: 3 h, at 10 µM, stronger effect = higher value.
The nature of assay [6]: reduced mouse 2C T cell binding to pMHC/ICAM-1 vesicles – MLPCN validation set, flow cytometry, LFA-1/ICAM-1 modulator project, pilot screen (AID 2523;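 active = response below a set limit, under 55% cells CD8-positive and vesicle-bound, and CD8 cells' 90th-percentile brightness under 279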;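 as to vesicle binding response: mean PE anti-B7-1 fluorescence of CD8+ cells relative to row control; 100% = QL9-loaded vesicles with DMSO vehicle in the same plate row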). The conditions noted are these: 2C mouse CD8+ T cells, at 7 µM, stronger effect = lower value; double positive events: measured here: CD8+/vesicle+ event percentage.
In assay [7] the target is Integrin beta-1 (Homo sapiens) + Integrin alpha-4 (Homo sapiens) (UniProt P13612+P05556). Briefly: alpha4beta1 integrin LIBS antibody binding reduction – U937 cells, HUTS-21 mAb, flow cytometry, validation set, VLA-4 allosteric modulator project, pilot screen (AID 2674;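 active = inhibition above 50%, about 3 SD of the validation set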;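 also: antibody binding induced by the VLA-4 ligand LDV present at three times its Kd; 0% = LDV ligand with antibody and no compound and 100% = antibody without LDV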). The conditions noted are these: HUTS-21 LIBS mAb binding, at 6.7 µM, stronger effect = higher value, binding induced by LDV ligand.

Assay [8] in a line: calorie-restriction mimetic ROS inhibitors, yeast – validation compound set, pilot screen (AID 2706;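 active = superoxide response below 65% of plate, a cut near 3 SD across the whole screen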;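 also: yeast exposed to compound for one week at 30 degrees C before staining; 100% = mean of all compound wells on the same plate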). The following applies: S. cerevisiae aging, superoxide DHE fluorescence; at 10 µM, stronger effect = lower value.
Assay [9] concerns the target Beta-adrenergic receptor kinase 1 (Homo sapiens) (UniProt P25098). Kind of assay: GRK2 binders displacing RNA aptamer, biochemical, validation, human GRK2, bead flow cytometry (AID 488806;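 active = aptamer binding inhibition above 30%, about 3 SD of noise from non-fluorescent compounds; inactive = inhibition at or below 30%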). The conditions noted are these: bead-bound GRK2, FAM-aptamer displacement, at 10 µM, stronger effect = higher value.
The target of assay [10] is AP-2 complex subunit beta (Homo sapiens) (UniProt P63010). Briefly: beta-arrestin/AP2 interaction blockers – biochemical, validation set, GST-AP2 beads, flow cytometry, pilot screen (AID 504541;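 active = inhibition above 54%, about 3 SD of non-fluorescent compounds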;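 also: AP2 carries R879A mutation and is captured from E. coli lysate; bead-bound FITC arrestin peptide fluorescence measuring arrestin peptide binding to AP2; 0% = DMSO wells and 100% = excess unlabeled arrestin peptide control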). The following applies: FITC arrestin peptide, at 10 µM, stronger effect = higher value, AP2 beta2 appendage fragment, R879A mutant.
A short description of assay [11]: cytosolic pH regulators acting via V-ATPase – S. cerevisiae, pHLuorin, HTS validation (AID 504600; in the data active = response above about 15%;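 also: plate controls were DMSO for no effect and reference compound for full effect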). The following applies: V-ATPase proton transport, at 10 µM, stronger effect = higher value.
Assay [12] concerns anti-desmoglein-3 scFv antibody binding to human DSG3. Briefly: blockers of pathogenic pemphigus antibody–desmoglein-3 binding – biochemical, validation compound set, bead-based, flow cytometry, pilot screen (AID 588368;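 active = binding below the plate cutoff, the plate median minus 3 SD, with a reading above zero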;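 also: signal is the median channel fluorescence of bead-bound GFP antibody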). The conditions noted are these: Protein G beads, DSG3-Fc, scFv-GFP binding, at 10 µM, stronger effect = lower value.
The nature of assay [13]: Nile Red efflux blockade in pump-expressing yeast – validation compound set, multiplex, phenotypic, pilot screen (AID 588506;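 active = efflux inhibition above 0.42, the validation set average plus 4 SD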;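 also: Nile Red retained in cells so higher fluorescence means more efflux inhibition; 0 = negative control wells and 1 = enniatin B 25 µM full block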). The following applies: S. cerevisiae pump-expressing triplex, Nile Red efflux flow cytometry; at 10 µM; stronger effect = higher value; the pumps come from Candida albicans.
For assay [14], the target named is ATP-binding cassette sub-family B member 6 (Homo sapiens) (UniProt Q9NP58). Briefly: blockers of ABCB6-driven porphyrin uptake – K562-ABCB6 cells, flow cytometry, validation set, pilot screen (AID 588550;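 active = inhibition above the screen-wide mean plus 3 SD, about 51%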;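 also: 0% = DMSO wells and 100% = benzethonium chloride 70 µM positive control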). The following applies: K562-ABCB6 porphyrin accumulation, 1 h, at 10 µM, stronger effect = higher value.
Assay [15] is described as follows: AML differentiation inducers, ER-HoxA9 marrow cells – cell-based, GFP/MAC1 double positive, flow cytometry, validation set, primary screen (AID 588685;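 active = differentiation response of at least 50%, scaled between solvent and reference control, from cells with both markers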;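 also: compound exposure lasts four days before antibody staining and flow analysis; 0% = DMSO wells and 100% = 5 µM fulvestrant positive control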). The following applies: stronger effect = higher value, normalized: vehicle 0, fulvestrant 100.
Assay [16] addresses Beta-2 adrenergic receptor (Homo sapiens) (UniProt P07550). Briefly: agonist-induced loss of surface beta2AR – cell-based, FAP fluorogen, flow cytometry, validation set, pilot screen (AID 504459;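 active = percent response above 42, roughly 3 SD of non-fluorescent test compounds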;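 also: agonist-driven loss of surface beta2AR via internalization measured by FAP dye flow cytometry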). The following applies: Am2.2-beta2AR cells, at 10 µM, stronger effect = higher value.

Results filed as inconclusive are left out. Active and inactive are the calls of the source. Rule as the data show it, unless noted: active = percent of DMSO control GFP below about 86%; inactive = the rest, inconclusive results apart.

Sequence of Beta-adrenergic receptor kinase 1 (Homo sapiens) (P25098 whole entry, looked up): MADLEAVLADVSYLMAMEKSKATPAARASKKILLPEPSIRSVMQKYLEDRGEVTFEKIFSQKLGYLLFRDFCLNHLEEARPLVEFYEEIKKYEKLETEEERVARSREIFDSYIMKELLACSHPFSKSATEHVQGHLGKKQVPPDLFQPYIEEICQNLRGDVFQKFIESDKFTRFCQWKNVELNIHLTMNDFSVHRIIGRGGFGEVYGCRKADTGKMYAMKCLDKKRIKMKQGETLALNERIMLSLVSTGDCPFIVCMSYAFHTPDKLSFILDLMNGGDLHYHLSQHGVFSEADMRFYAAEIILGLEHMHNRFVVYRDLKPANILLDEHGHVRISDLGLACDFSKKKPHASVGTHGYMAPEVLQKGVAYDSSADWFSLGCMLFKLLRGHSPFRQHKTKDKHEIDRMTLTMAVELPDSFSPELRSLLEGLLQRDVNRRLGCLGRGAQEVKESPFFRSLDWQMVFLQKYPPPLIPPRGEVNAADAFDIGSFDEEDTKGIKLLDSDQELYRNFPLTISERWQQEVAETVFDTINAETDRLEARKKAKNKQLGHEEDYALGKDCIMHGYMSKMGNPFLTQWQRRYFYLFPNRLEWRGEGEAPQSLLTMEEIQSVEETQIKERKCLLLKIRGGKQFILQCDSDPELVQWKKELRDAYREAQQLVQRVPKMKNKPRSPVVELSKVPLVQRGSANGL
Sequence of ATP-binding cassette sub-family B member 6 (Homo sapiens) (Q9NP58 whole entry, looked up): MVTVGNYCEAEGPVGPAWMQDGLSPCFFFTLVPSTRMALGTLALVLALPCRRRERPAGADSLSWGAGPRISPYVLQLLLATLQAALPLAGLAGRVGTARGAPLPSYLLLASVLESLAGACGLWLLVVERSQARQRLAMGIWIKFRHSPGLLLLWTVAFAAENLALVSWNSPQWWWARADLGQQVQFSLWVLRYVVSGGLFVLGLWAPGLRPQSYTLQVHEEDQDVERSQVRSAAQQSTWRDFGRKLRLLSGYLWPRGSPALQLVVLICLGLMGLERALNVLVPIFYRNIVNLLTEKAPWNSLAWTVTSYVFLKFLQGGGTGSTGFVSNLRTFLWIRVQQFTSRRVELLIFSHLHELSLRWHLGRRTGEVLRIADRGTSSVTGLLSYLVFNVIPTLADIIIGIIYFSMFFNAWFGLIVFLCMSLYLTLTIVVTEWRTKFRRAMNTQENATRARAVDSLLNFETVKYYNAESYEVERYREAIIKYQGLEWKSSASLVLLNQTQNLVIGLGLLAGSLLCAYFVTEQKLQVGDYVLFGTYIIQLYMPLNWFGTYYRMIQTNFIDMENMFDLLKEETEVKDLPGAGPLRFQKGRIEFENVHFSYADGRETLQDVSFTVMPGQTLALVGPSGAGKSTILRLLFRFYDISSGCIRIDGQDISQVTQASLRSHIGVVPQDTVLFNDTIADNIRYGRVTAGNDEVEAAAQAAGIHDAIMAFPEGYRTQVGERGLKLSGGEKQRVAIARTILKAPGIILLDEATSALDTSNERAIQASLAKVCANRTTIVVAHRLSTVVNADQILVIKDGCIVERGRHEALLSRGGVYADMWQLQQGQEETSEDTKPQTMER
Sequence of AP-2 complex subunit beta (Homo sapiens) (P63010 whole entry, looked up, the tested form may be a part, one chain of several): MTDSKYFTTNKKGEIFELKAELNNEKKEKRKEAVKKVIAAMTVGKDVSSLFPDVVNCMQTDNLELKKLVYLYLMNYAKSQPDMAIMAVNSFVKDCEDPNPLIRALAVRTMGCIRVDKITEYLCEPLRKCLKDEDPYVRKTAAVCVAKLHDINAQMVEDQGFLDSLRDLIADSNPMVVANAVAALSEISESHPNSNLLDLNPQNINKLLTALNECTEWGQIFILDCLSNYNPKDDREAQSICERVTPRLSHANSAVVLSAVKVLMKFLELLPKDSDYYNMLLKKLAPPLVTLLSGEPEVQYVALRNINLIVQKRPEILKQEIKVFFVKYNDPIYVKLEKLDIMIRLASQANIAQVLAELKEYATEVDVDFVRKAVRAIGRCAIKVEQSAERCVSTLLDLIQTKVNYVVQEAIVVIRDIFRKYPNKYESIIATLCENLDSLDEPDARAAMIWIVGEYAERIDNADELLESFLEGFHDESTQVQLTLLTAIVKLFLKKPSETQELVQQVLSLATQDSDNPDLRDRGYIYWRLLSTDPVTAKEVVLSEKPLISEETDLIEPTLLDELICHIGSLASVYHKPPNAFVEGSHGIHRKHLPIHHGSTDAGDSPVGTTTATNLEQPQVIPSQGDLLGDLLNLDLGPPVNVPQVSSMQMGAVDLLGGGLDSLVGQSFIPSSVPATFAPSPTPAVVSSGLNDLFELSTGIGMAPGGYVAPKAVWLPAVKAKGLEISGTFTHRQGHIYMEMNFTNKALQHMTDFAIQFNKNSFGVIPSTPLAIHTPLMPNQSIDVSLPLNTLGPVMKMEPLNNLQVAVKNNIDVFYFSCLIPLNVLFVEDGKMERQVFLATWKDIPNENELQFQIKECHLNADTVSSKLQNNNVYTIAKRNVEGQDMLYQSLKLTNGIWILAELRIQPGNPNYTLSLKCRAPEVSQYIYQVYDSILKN
Sequence of Integrin beta-1 (Homo sapiens) + Integrin alpha-4 (Homo sapiens) (P05556 whole entry, looked up): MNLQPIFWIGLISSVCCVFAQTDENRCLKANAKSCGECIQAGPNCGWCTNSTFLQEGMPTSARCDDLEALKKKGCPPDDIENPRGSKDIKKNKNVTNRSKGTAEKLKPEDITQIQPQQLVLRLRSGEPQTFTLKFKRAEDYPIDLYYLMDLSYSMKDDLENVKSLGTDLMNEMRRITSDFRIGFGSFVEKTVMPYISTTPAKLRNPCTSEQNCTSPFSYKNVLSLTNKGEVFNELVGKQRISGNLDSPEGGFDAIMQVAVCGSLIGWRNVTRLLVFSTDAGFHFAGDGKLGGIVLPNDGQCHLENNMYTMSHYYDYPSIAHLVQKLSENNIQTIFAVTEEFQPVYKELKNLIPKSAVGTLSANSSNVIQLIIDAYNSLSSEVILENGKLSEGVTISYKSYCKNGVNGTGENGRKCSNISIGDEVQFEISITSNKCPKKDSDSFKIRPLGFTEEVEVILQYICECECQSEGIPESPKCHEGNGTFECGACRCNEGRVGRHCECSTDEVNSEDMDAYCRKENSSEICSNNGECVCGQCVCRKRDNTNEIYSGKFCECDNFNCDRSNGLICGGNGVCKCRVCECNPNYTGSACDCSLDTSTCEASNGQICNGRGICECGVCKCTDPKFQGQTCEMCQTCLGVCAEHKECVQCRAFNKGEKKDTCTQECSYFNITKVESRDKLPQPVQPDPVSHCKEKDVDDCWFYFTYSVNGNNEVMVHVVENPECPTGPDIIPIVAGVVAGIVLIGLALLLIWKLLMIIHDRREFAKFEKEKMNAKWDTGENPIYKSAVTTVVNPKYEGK
Sequence of Integrin beta-1 (Homo sapiens) + Integrin alpha-4 (Homo sapiens) (P13612 whole entry, looked up): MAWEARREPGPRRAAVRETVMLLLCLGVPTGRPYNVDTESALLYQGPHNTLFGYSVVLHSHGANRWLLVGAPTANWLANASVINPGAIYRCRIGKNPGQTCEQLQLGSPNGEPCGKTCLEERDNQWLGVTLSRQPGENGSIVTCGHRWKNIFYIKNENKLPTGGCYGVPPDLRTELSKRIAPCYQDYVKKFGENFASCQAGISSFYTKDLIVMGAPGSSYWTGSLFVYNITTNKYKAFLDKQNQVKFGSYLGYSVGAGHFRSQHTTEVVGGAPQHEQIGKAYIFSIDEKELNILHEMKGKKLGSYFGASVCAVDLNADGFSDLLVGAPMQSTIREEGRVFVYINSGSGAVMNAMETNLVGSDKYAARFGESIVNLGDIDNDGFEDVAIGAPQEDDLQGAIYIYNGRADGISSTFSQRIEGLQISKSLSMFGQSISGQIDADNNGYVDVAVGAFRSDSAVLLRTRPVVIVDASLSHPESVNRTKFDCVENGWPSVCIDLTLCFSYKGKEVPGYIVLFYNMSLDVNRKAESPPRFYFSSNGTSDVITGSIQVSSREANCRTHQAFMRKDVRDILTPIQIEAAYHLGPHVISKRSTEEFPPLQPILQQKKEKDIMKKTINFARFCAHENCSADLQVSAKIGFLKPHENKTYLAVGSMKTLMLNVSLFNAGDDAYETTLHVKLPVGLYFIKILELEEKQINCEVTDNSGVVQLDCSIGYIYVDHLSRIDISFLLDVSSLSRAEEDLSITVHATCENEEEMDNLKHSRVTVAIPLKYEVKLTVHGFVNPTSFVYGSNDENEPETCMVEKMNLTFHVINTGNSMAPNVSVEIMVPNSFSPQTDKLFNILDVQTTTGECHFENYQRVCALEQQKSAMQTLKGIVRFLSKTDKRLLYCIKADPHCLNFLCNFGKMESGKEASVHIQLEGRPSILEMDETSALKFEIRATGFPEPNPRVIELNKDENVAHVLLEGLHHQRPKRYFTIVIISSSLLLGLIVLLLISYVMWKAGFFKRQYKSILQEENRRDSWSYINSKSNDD
Sequence of Beta-2 adrenergic receptor (Homo sapiens) (P07550 whole entry, looked up): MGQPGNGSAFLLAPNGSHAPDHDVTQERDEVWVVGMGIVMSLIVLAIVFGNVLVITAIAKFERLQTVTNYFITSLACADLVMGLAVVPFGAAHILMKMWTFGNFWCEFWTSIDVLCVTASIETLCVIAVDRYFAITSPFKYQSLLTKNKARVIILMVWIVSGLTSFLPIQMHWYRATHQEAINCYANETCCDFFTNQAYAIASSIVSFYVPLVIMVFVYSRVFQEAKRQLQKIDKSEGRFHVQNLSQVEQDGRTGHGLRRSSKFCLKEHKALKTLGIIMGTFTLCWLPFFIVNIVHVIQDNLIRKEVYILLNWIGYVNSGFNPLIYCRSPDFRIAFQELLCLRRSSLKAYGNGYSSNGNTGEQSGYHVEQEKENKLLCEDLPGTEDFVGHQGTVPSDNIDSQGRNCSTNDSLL

For `CCOC(=O)C1(CCCc2ccccc2)CCN(C2CCN(C(C)=O)CC2)CC1`, in [1], the percent of DMSO control GFP was 97.1% (inactive). The GFP response vs DMSO in [2] is 101% (inactive); in assay [4] it was 92.3% (inactive). The percent response of DMSO control in [3] is 99.8% (inactive). Also, in assay [5], the GFP response, % of DMSO was 92.4% (inactive). Also, in assay [6], the double positive events is 52%. For the same molecule, in assay [6], the vesicle binding response was 138% (inactive). Besides, the inhibition is -12.4% (inactive) in assay [7], 12.5% (inactive) in [10] and 9% (inactive) in assay [14]. Also, in [8], the superoxide response (% of plate) is 103% (inactive). Also, in assay [9], the aptamer binding inhibition is 9% (inactive). In assay [11], the response is -6.58% (inactive). Besides, the binding (% of control) in assay [12] was 109% (inactive). Further, the efflux inhibition (fraction of control) in assay [13] was 0.37 (inactive). Further, the differentiation response in [15] was -13.1% (inactive).

Consider `CN1C(=O)C(O)(CC(=O)/C=C/C=C/c2ccccc2)c2ccccc21` (stereo not given), for which the percent of DMSO control GFP in assay [1] was 104% (inactive). Besides, the results for the GFP response vs DMSO in [2] and in assay [4] were 98.9% (inactive) and 94.3% (inactive), respectively. Moreover, the percent response of DMSO control in [3] was 104% (inactive). In [5], the GFP response, % of DMSO is 98.1% (inactive). The double positive events in assay [6] was determined as 54.8%. The vesicle binding response in assay [6] was 153% (inactive). The inhibition in assay [7] is -0.24% (inactive); in assay [10], -6.66% (inactive); in [14], 5% (inactive). Besides, the superoxide response (% of plate) in assay [8] is 102% (inactive). For the same molecule, in assay [9], the aptamer binding inhibition was 2% (inactive). The response in assay [11] was 0.35% (inactive). The binding (% of control) in assay [12] was 99% (inactive). The efflux inhibition (fraction of control) in [13] was 0.06 (inactive). Besides, the differentiation response in assay [15] was -18% (inactive).

On to `COc1ccc([C@@H]2Sc3ccccc3N(CCN(C)C)C(=O)[C@@H]2OC(C)=O)cc1`, for which, in [1], the percent of DMSO control GFP was 104% (inactive). The figures for the GFP response vs DMSO in assay [2] and in [4] were 102% (inactive) and 93.3% (inactive), respectively. Besides, in assay [3], the percent response of DMSO control was 105% (inactive). In addition, the GFP response, % of DMSO in assay [5] is 101% (inactive). For the same molecule, in assay [6], the double positive events came out at 62.9%. Further, the vesicle binding response in assay [6] is 200% (inactive). The inhibition was -0.24% (inactive) in [7], 5.2% (inactive) in [10] and -227% (inactive) in assay [14]. Besides, in assay [8], the superoxide response (% of plate) is 101% (inactive). In addition, the aptamer binding inhibition in assay [9] is -1% (inactive). Further, in assay [11], the response was -4.23% (inactive). Moreover, in assay [12], the binding (% of control) is 99.1% (inactive). The efflux inhibition (fraction of control) in assay [13] is 0.03 (inactive). Moreover, the differentiation response in assay [15] was -8.27% (inactive).

For the molecule `Cn1c(=O)c2c(ncn2Cc2ccccc2)n(C)c1=O`, in [1], the percent of DMSO control GFP was 100% (inactive). Further, the results for the GFP response vs DMSO in assay [2] and in [4] were 105% (inactive) and 103% (inactive), respectively. Moreover, the percent response of DMSO control in assay [3] was 88.6% (inactive). The GFP response, % of DMSO in assay [5] is 109% (inactive). This molecule showed a double positive events in assay [6] of 65.2%. The vesicle binding response in [6] was 182% (inactive). The inhibition was -1.97% (inactive) in assay [7] and 6% (inactive) in assay [14]. In addition, in [8], the superoxide response (% of plate) was 96.4% (inactive). Besides, in assay [9], the aptamer binding inhibition was 0% (inactive). Also, the response in assay [16] was -23% (inactive); in [11], -0.4% (inactive). For the same molecule, the binding (% of control) in assay [12] was 104% (inactive). For the same molecule, the efflux inhibition (fraction of control) in assay [13] was 0 (inactive). In [15], the differentiation response was -16.8% (inactive).

For the molecule `CC(=O)Nc1ccc(OS(=O)(=O)c2c(C)cc(C)cc2C)cc1`, in assay [1], the percent of DMSO control GFP was 99% (inactive). Besides, the GFP response vs DMSO in assay [2] is 92.8% (inactive); in [4] it was 96.4% (inactive). The percent response of DMSO control in [3] was 98.8% (inactive). Moreover, the GFP response, % of DMSO in [5] is 86.7% (inactive). For the same molecule, the double positive events in assay [6] is 47.1%. The vesicle binding response in assay [6] is 166% (inactive). Also, the inhibition in [7] was 10.9% (inactive); in assay [10], -5.36% (inactive); in assay [14], 8% (inactive). Further, in assay [8], the superoxide response (% of plate) is 99.6% (inactive). Also, the aptamer binding inhibition in [9] is -1% (inactive). Further, the response in assay [11] is 0.9% (inactive). Moreover, the binding (% of control) in [12] was 102% (inactive). Also, the efflux inhibition (fraction of control) in assay [13] is -0.2 (inactive). In addition, the differentiation response in assay [15] was -18% (inactive).

One may read the inhibition as the drop in the measured response relative to a control, in per cent.
